The test system of the test is E. coli TESEC Mtb Alr. The test is described as follows: growth (OD600 after 10 h); higher = more growth (less inhibition). Conditions: compound 0.1 mM. The protocol: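 TESEC Mtb Alr E. coli, or the Alr+ wild-type control, in 384-well plates with Prestwick library compounds at 0.1 mM and 1% DMSO, across arabinose induction levels of 1E3 to 1E7 nM. Growth is read as OD600 after 10 h at 37 °C in triplicate biological replicates.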

[1] abbreviates: arabinose 1000 nM, raw OD600 reference: median of DMSO wells 0.294, cell-free background 0.041.
Setting [2] is: arabinose 10000 nM, raw OD600 reference: median of DMSO wells 0.264, cell-free background 0.041.
Where [3] appears, read: arabinose 100000 nM, raw OD600 reference: median of DMSO wells 0.201, cell-free background 0.041.
Setting [4] is: arabinose 1000000 nM, raw OD600 reference: median of DMSO wells 0.193, cell-free background 0.041.
[5] abbreviates: arabinose 10000000 nM, raw OD600 reference: median of DMSO wells 0.146, cell-free background 0.041.

Molecules are shown by their SMILES. Counter-ions that a name gives are not always drawn. ± gives the standard deviation of the averaged measurements.

Consider `C[C@]12CC[C@H](O)C[C@@H]1CC[C@@H]1[C@@H]2CC[C@]2(C)C(=O)CC[C@@H]12` [Epiandrosterone], for which the growth by setting is: under setting [1], 0.12 ± 0.0055; under setting [2], 0.107 ± 0.0061; under setting [3], 0.0943 ± 0.0019; under setting [4], 0.0694 ± 0.0019; under setting [5], 0.0859 ± 0.0011.
For `c1ccc2c(c1)OCC(C1=NCCN1)O2` (stereo not given) [Idazoxan hydrochloride], in that order: 0.281 ± 0.02, 0.27 ± 0.0069, 0.188 ± 0.0024, 0.192 ± 0.0045 and 0.141 ± 0.0099.
Take `CN1CCN(C(=O)OC2c3nccnc3C(=O)N2c2ccc(Cl)cn2)CC1` (stereo not given) [Zopiclone]: the growth by setting is: under setting [1], 0.284 ± 0.0071; under setting [2], 0.246 ± 0.0053; under setting [3], 0.183 ± 0.011; under setting [4], 0.18 ± 0.0087; under setting [5], 0.138 ± 0.0054.
Regarding `CCC1=C[C@H]2CN3CCc4c([nH]c5ccccc45)[C@](C(=O)OC)(C2)[C@H]13` [Catharanthine], the growth by setting is: under setting [1], 0.262 ± 0.012; under setting [2], 0.259 ± 0.006; under setting [3], 0.169 ± 0.013; under setting [4], 0.101 ± 0.0015; under setting [5], 0.144 ± 0.0052.
The matching figures for `C[N+]1(C)[C@@H]2CC[C@H]1C[C@@H](OC(=O)C(CO)c1ccccc1)C2` (stereo not given in full) [Methylatropine nitrate]: 0.283 ± 0.017, 0.247 ± 0.0037, 0.206 ± 0.0059, 0.2 ± 0.007 and 0.14 ± 0.0059.
With `NC(=O)CN1CCCC1=O` [Piracetam], the growth by setting is: under setting [1], 0.299 ± 0.0073; under setting [2], 0.27 ± 0.0054; under setting [3], 0.224 ± 0.034; under setting [4], 0.184 ± 0.0072; under setting [5], 0.15 ± 0.0043.
The matching figures for `C[N+]1([O-])[C@@H]2C[C@@H](OC(=O)[C@H](CO)c3ccccc3)C[C@H]1[C@@H]1O[C@@H]12` (stereo not given in full) [Scopolamin-N-oxide hydrobromide]: 0.3 ± 0.013, 0.28 ± 0.0081, 0.24 ± 0.027, 0.19 ± 0.0068 and 0.165 ± 0.0072.
The matching figures for `C=C1CC[C@@]2(O)[C@H]3Cc4ccc(O)c5c4[C@@]2(CCN3CC2CC2)[C@H]1O5` [Nalmefene hydrochloride]: 0.3098 ± 0.003, 0.274 ± 0.0086, 0.157 ± 0.0079, 0.19 ± 0.005 and 0.1356 ± 0.0009.

(Values after the supplement of paper PMC9262897, “Low-cost anti-mycobacterial drug discovery using engineered E. coli” (Nature Communications, 2022).)
